KinaseGlo FLuc – Counterscreen for Luciferase (Kinase-Glo TM) Inhibition. Luciferin 4-monooxygenase (Photuris pensylvanica), Q27757. Kinase-Glo luciferase, ATP luminescence, 8 min. Potency, µM (doses to about 38.3 µM), without a hit: top-dose activity change, negative = inhibition, hits mostly inhibitors. 200,000 tested, 0.28% active. AID 1379, 2008; further: nearly all actives have a fitted effect of over 60% in size
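Luminescence was the read-out, taken after 8-minute incubation at ambient temperature. Luciferase turned over luciferin with 10 uM ATP in imidazole pH 7.2 buffer containing KCl, MgCl2, Tween 20 and BSA.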
Gal4-VP16 FLuc – VP16 counterscreen qHTS for inhibitors of ROR gamma transcriptional activity; Drosophila S2 Gal4-VP16 UAS-luciferase, luminescence, 20 h; Potency, µM (titrated, usually from 53.6 µM), without a hit: at the highest dose activity, negative = inhibition, hits mostly inhibitors; 310,000 tested, 3.5% active; AID 2546, 2010;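 further: Gal4-VP16 expression switched on by copper sulfate through the metallothionein promoter; nearly all actives have a fitted effect of over 50% in size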
RORgamma inh – qHTS for inhibitors of ROR gamma transcriptional activity. Nuclear receptor ROR-gamma (Mus musculus), P51450. Drosophila S2 Gal4-RORgamma UAS-luciferase reporter, 20 h. Potency, µM (series often up to 53.6 µM), for inactives: at the highest dose activity change, negative = inhibition, most hits filed as inhibitors. 310,000 tested, 5.4% active. AID 2551, 2010; further: nearly all actives have a fitted effect of over 60% in size
Target sequence (P51450 whole entry, looked up, the tested form may be a part): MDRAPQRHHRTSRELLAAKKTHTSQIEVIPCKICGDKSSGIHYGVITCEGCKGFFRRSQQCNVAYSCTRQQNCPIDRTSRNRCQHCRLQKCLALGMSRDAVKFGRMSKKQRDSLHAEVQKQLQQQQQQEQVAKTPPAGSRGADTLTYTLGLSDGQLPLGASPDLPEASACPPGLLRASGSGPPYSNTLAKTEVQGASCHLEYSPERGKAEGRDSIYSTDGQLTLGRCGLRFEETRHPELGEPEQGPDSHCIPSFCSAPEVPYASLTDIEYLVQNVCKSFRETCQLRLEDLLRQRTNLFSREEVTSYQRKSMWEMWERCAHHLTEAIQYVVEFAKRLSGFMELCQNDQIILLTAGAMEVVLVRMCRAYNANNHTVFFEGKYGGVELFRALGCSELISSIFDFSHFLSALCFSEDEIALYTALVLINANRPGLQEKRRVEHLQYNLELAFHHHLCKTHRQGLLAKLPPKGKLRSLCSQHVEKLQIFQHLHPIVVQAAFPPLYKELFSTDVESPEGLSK
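Drosophila S2 cells stably expressing Gal4-DBD/mouse RORγ fusion under metallothionein promoter plus UAS-luciferase; compound 1 h, then 700 uM CuSO4 induction for 20 h at ambient temperature; inhibition read as reduced luminescence.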
* marks the source's active call; other numbers are inactive results; ? = inconclusive; · = no result shown; [ ] = another dose, or the depositor's remark. Compounds with a hit are over-represented: about 6.2% of the library has one in this group of screens. The call rests on the fitted dose curve; in most records, active means well fitted curve in the direction sought with a large enough effect; inconclusive means small, poorly fitted or top-dose-only effect, or another doubt; inactive means no such curve, though single readings can be large; an effect the other way counts as inactive or inconclusive. On the % scale 0 is the no-effect control and ±100 the full control effect; potency means the concentration at half of the fitted maximal effect.

SMILES	KinaseGlo FLuc	Gal4-VP16 FLuc	RORgamma inh
C[C@@H]1CC2C3CCC4=CC(=O)C=CC4(C)[C@@]3(F)[C@@H](O)CC2(C)[C@@]1(O)C(=O)CO (stereo partly drawn)	4%[39.9 µM]	-4%	-2%
COc1cccc(/C=N/NC(=O)CSc2nnc(C)n2-c2ccccc2)c1O	-4%	20µM*	7.1µM*
O=C(NNc1nc(-c2ccccc2)cs1)c1ccccc1	1%	4µM*	5µM*
COc1cccc(C(=O)N2CCN=C2SC)c1	1%	3%	2%
CC(C)[N+](C)(C)CC(O)COc1cccc2ccccc12 (stereo not drawn)	·	-5%	0%
COC(=O)Oc1ccc(/C=N/NC(=O)CSCc2ccccc2Br)cc1OC	1%	13µM*	?
C=CCNc1nnc(SC2CC(=O)N(c3ccc(OC)cc3)C2=O)s1 (stereo not drawn)	-1%	13µM*	4.5µM*
Cc1ccc(C(=O)NNC(=O)CSc2nnc(-c3ccncc3)n2-c2ccc(C)cc2)cc1	-1%	-5%	-42%
O=C(NC(=Nc1nc2ccccc2o1)NC(=O)c1ccccc1)c1ccccc1	0%	22%	-9%
CCCN1CCC(NC(=O)C2CCCCC2C(=O)O)CC1 (stereo not drawn)	·	1%	2%
C/C(=N/NC(=O)CNc1ccc(C)cc1)c1ccc(Br)s1	0%	1%	4%
Cc1ccc2c(c1)c1c3n2CCN(C(=O)CN2CCN(C)CC2)C3CCC1 (stereo not drawn)	2%	-6%	-2%
O=C1C(CCC(O)c2ccc(F)cc2)C(c2ccc(O)cc2)N1c1ccc(F)cc1 (stereo not drawn)	0%	-5%	25%
CN1/C(=C\C(=O)C[n+]2cccc(Br)c2)C(C)(C)c2ccccc21	5%	13µM*	11%
COc1ccc(CNC(=O)Cn2nc(-c3ccc4c(c3)OCCO4)ccc2=O)cc1	11%	-4%	25%
O=S(=O)(Nc1nc2ccccc2nc1N1CCc2ccccc2C1)c1ccc(Cl)cc1	-1%	?	33%[10 µM]
O=C(O)[C@H]1CC=CC[C@@H]1C(=O)Nc1cccc(O)c1	-4%[7.66 µM]	·	·
CC1(C(=O)NCCCNc2ncc(C(F)(F)F)cc2Cl)C=CC2(CCCCC2)N1C(=O)c1ccccc1 (stereo not drawn)	-3%	-19%	2%
COc1ccccc1N1CCN(CCCC(=O)c2ccc(F)cc2)CC1	2%	-4%	-20%
O=C(CNC(=O)c1[nH]cnc1C(=O)NC(c1ccccc1)c1ccccc1)OCc1ccccc1	·	?	27%
CC[C@H](C)[C@H](NC(=O)[C@H](C)NC(=O)[C@H](Cc1cnc[nH]1)NC(=O)[C@@H]1CCCN1C(=O)CNC(=O)[C@H](CC(C)C)NC(=O)[C@H](CC(C)C)NC(=O)[C@H](Cc1ccc(O)cc1)NC(=O)CNC(=O)[C@H](C)NC(=O)[C@H](CO)NC(=O)[C@H](CC(N)=O)NC(=O)[C@H](CC(C)C)NC(=O)[C@@H](NC(=O)[C@H](Cc1c[nH]c2ccccc12)NC(=O)CN)[C@@H](C)O)C(=O)N[C@@H](CC(=O)O)C(=O)N[C@@H](CC(N)=O)C(=O)N[C@@H](Cc1cnc[nH]1)C(=O)N[C@@H](CCCNC(=N)N)C(=O)N[C@@H](CO)C(=O)N[C@@H](Cc1ccccc1)C(=O)N[C@@H](CO)C(=O)N[C@@H](CC(=O)O)C(=O)N[C@@H](CCCCN)C(=O)N[C@@H](Cc1cnc[nH]1)C(=O)NCC(=O)N[C@@H](CC(C)C)C(=O)N[C@H](C(N)=O)[C@@H](C)O	·	0%	-21%
Cc1cc(C(=O)c2ccccc2)c(NC(=O)CN2CCOCC2)s1	-3%	-8%	-1%
CC[C@H]1C2=C3C(CC[C@H]4C(OC)OC[C@](C)([C@@H]34)N(C(=O)OC(C)(C)C)C2)C(CO)C1CO (stereo partly drawn)	0%	9%	5%
O=C(NNC1=NS(=O)(=O)c2ccccc21)c1ccc(Cl)cc1	3%	?	-42%
Cc1nc(C(=O)NNC(=O)c2ccc(Cl)cc2)cs1	·	?	4µM*
SMILES	KinaseGlo FLuc	Gal4-VP16 FLuc	RORgamma inh
Cc1ccc(NC(=S)NCc2ccccn2)cc1	-3%	16µM*	4µM*
COc1ccc(/C=C2\SC(=O)N(CC(=O)Nc3cccc(C)c3)C2=O)cc1O	·	18µM*	?
Cc1ccc(S(=O)(=O)Nc2ccc3c(c2)nc(CCN2CCCC2)n3C)cc1	·	-15%	-39%
Clc1ccccc1/C=C/c1nc(-c2ccccn2)no1	·	?	2.5µM*
O=C(Nc1ccccc1)c1sccc1Oc1ccc([N+](=O)[O-])cc1F	2%	-5%	-30%
COc1ccc(CNS(=O)(=O)c2ccc3c(c2)N(C)CCO3)cc1	·	-9%	27%
Cc1cc(C)nc(NN2C(=O)/C(=C/c3ccc(O)cc3)SC2=S)n1	1%	-9%	-1%
Cc1c(Cl)cccc1NC(=S)N(CCN(C)C)C(C)c1ccccn1 (stereo not drawn)	1%	?	13µM*
COc1cccc(NC(=S)N2CCN(c3ccc([N+](=O)[O-])cc3)CC2)c1	0%	7%	0%
COc1ccc(/C=C2\SC(=O)N(CC(=O)Nc3ccc(O)cc3)C2=O)cc1OC	·	-2%	-10%
O=C(NC1CC1)c1ccc2c(c1)N(Cc1ccccc1)CCS2	·	-6%	-1%
CCCCC(=O)Nc1ccc(C(=O)OC2CCCCC2)cc1	-2%	8%	34%
CC(C)(C)c1ccc(Cn2c(=O)cnc3ccccc32)cc1	·	?	22µM*
CCn1c(-c2csc(C(C)C)c2)n[nH]c1=S	-4%	13µM*	2.5µM*
CCN1CCN(Cc2ccc(NC(=O)c3ccc(C)c(NC(=O)N4CCNC4=O)c3)cc2C(F)(F)F)CC1	·	-4%	5%
COc1ccc(C(=O)OCC(=O)NCc2ccco2)cc1OC	-4%	0%	-25%
O=[N+]([O-])c1ccc(CSc2nnc(-c3cccnc3)o2)cc1	·	15%	15%
O=C(CCCn1c(=O)[nH]c2ccsc2c1=O)NC1CCCCC1	·	3%	1%
COc1ccc(CNC(=O)c2ccc3ccccc3n2)cc1	·	17%	21%
CCCn1c(CN2CCN(C(=O)OCC)CC2)nc2cc(NC(=O)C(C)C)ccc21	·	-1%	-5%
CCOc1cccc(NC(=O)C2CC(=O)N(c3ccc(F)cc3)C2)c1 (stereo not drawn)	7%	4%	?
Cc1cccc(OCC(=O)NNc2c3ccccc3nc3ccccc23)c1	-1%	5µM*	3.5µM*
Cc1c(NC(=O)Nc2cccc(C#N)c2)c(=O)n(-c2ccccc2)n1C	·	3%	1%
CN(c1ccccc1)S(=O)(=O)c1ccc(NC(=O)c2cccs2)cc1	3%	-6%	17%
Cc1ccc(N(CC(=O)Nc2cc(C)cc(C)c2)S(=O)(=O)c2c(C)noc2C)cc1	·	11µM*	-28%
SMILES	KinaseGlo FLuc	Gal4-VP16 FLuc	RORgamma inh
CCC(=O)NC(c1ccc(Cl)cc1Cl)c1ccc2cccnc2c1O (stereo not drawn)	·	?	-1%[1.91 µM]
Cc1cccc(NC(=S)N2CCN(c3ccccc3)CC2)c1	0%	?	10µM*
CCOC(=O)C(=O)Nc1nnc(C2CCCCC2)s1	-1%	-7%	-13%
O=C(COc1ccc(Cl)cc1)NCc1nnc(SCC(=O)N2CCCC2)o1	-3%	5%[10 µM]	-1%
Cc1ccc(Cl)cc1NC(=S)N(Cc1cccnc1)Cc1ccccc1Cl	-2%	25µM*	?
Cc1ccc(NC(=O)CSc2nnc(-c3ccncc3)s2)cc1	·	-2%	-6%
OCC(O)C(O)C(O)C(O)c1nc2ccccc2[nH]1 (stereo not drawn)	-2%	10%	20%
CS(=O)c1ccccc1COC(=O)Nc1ccccc1 (stereo not drawn)	-1%	-15%	5%
Oc1ccc(-c2nnc(-c3ccc(O)cc3)nn2)cc1	-4%	?	11µM*
OC1OC[C@@H](O)[C@@H](O)[C@@H]1O (stereo partly drawn)	·	1%	22%
Cc1ccc(C(=O)NC(=S)N2CCN(c3ccc([N+](=O)[O-])cc3)CC2)cc1	0%	1µM*	0.71µM*
Cc1cccc(C(=O)NNC(=O)c2ccc(Br)cc2)c1	3%	2%	1%
